Results on six compounds are retold here after PubChem BioAssay (Tox21).

Assay [1] can be described thus: Nuclear factor erythroid 2-related factor 2/antioxidant responsive element (Nrf2/ARE) small molecule agonists: luciferase reporter gene qHTS assay in human keratinocytes (AID 1919969). Note: nearly all actives have a fitted effect of over 35% in size. Background: Reporter assays use an easily measured gene product as a stand-in for the process of interest.
The target of assay [2] is Gonadotropin-releasing hormone receptor (Homo sapiens) (UniProt P30968). The experiment in a line: Human gonadotropin-releasing hormone receptor (GnRHR) small molecule agonists, calcium flux assay in GnRHR-HEK293 cells (AID 1920063). Note: nearly all actives have a fitted effect of over 35% in size. Note: potency is the fitted concentration of half-maximal effect. Summed up:
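We seeded human GnRHR-expressing HEK293 cells for 18 hours, loaded them with calcium dye for an hour at 37 C, added test compounds, and recorded fluorescence intensity kinetically for three minutes.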
A general note: Calcium flux is commonly read through the fluorescence of an indicator in the cells.

Assay [3] has as its target KiSS-1 receptor (Homo sapiens) (UniProt Q969F8). The experiment in a line: Human kisspeptin (KISS1R) small molecule agonists, calcium flux assay in KISS1R-HEK293 cells (AID 1920064; active = well fitted activation curve with a large enough effect in the repeat runs; note: potency is the fitted concentration of half-maximal effect). Summed up: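 Kinetic calcium assay, 1 s sampling over 3 min at Ex/Em 480/540, in HEK293 cells engineered with human KISS1R; compounds delivered in DMSO after 1 h dye loading.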
The nature of assay [4]: G protein-coupled receptor (GPCR) small molecule agonists, calcium flux assay: HEK293 wild type cell line counter screen (AID 1920065). Note: potency is the fitted concentration of half-maximal effect. Summed up:
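Calcium-sensitive dye, loaded 1 h at 37 C into cells cultured 18 h, reports compound-evoked calcium release as fluorescence (Ex/Em 480/540), measured over 3 min. Agonist mode; 15-point titrations, triplicate.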

Assay [5] is described as follows: p53 small molecule agonists, cell-based qHTS assay with human liver microsomes (AID 1963577).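 Note: p53 response element beta-lactamase reporter cells with liver microsomes plus NADPH.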 Summed up:
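With metabolic activation: human liver microsomes (0.5 mg/mL final) plus NADPH (0.5 mg/mL final) added alongside compounds to p53RE-bla cells; 16 h 37 C exposure; beta-lactamase read by LiveBLAzer fluorescence.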
(In general: In qHTS, concentration-response curves come from the screen itself.)

Assay [6] can be described thus: p53 small molecule agonists, cell-based qHTS assay with rat liver microsomes (AID 1963578). Summed up: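 Metabolic activation by rat liver microsomes and NADPH, each 0.5 mg/mL final, added right after compounds to p53RE-bla reporter cells (4,000/well, plated 5 h earlier). 16 h at 37 C, then LiveBLAzer substrate for 2 h at room temperature in the dark; fluorescence read-out.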

Assay [7] in a line: p53 small molecule agonists, cell-based qHTS assay with human liver microsomes: qHTS cell viability counter screen (AID 1963579). Note: nearly all actives have a fitted effect of over 45% in size. Summed up: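 Metabolic activation used human liver microsomes and NADPH, both 0.5 mg/mL final, over 16 hours at 37 C on p53RE-bla cells (4,000/well). Cytotoxicity measured by CellTiter-Glo luminescence, 30 min at room temperature.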
Assay [8] in a line: p53 small molecule agonists, cell-based qHTS assay with rat liver microsomes: qHTS cell viability counter screen (AID 1963580). Note: nearly all actives have a fitted effect of over 45% in size. Summed up:
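p53RE-bla HCT-116 cells were exposed 16 h at 37 C to compounds with rat liver microsomes (0.5 mg/mL) and NADPH (0.5 mg/mL). Viability was measured in the same wells as ATP content by CellTiter-Glo luminescence.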

Assay [9] is described as follows: p53 small molecule agonists, cell-based qHTS assay: qHTS cell viability counter screen (AID 1963581). Note: nearly all actives have a fitted effect of over 45% in size. Summed up:
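Following 5 h attachment, HCT-116 p53RE-bla cells took up compound for 16 h at 37 C; the reporter was read with B/G FRET substrate (2 h RT), and viability then via CellTiter-Glo ATP luminescence.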

Assay [10] can be described thus: p53 small molecule agonists, cell-based qHTS assay (AID 1963582; active = well fitted activation curve with a large enough effect in the signal ratio in the repeat runs, not every such curve was filed as active; the % refers to the signal ratio). Summed up:
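In this cell-based concentration-response screen, a p53 response element drives beta-lactamase; cells received DMSO-borne compounds after 5 h culture and were incubated a further 16 h before FRET substrate development.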

Assay [11] deals with 5-hydroxytryptamine receptor 2A (Homo sapiens) (UniProt P28223). The experiment in a line: 5-hydroxytryptamine receptor 2A (HTR2A) small molecule antagonists, cell-based qHTS assay (AID 1963586). Note: nearly all actives have a fitted effect of over 45% in size. Note: potency is the fitted concentration of half-maximal effect. Summed up: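 Antagonist-mode intracellular calcium assay: DOI (4 nM) added after 5 min compound pre-incubation at room temperature to dye-loaded HTR2A-CHO cells. Fluorescence followed for 3 min, sampled every second.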

The target is the same in assay [12]. The experiment in a line: 5-hydroxytryptamine receptor 2A (HTR2A) small molecule agonists, cell-based qHTS assay (AID 1963587). Note: nearly all actives have a fitted effect of over 30% in size. Note: potency is the fitted concentration of half-maximal effect. Summed up:
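CHO cells stably expressing human HTR2A, plated 18 h, loaded with calcium dye 1 h at 37 C. Agonist mode: compounds added and intracellular calcium fluorescence recorded kinetically for 2 min at 1 sec intervals.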

For assay [13], the target named is Muscarinic acetylcholine receptor M1 (Homo sapiens) (UniProt P11229). The experiment in a line: Cholinergic receptor muscarinic 1 (CHRM1) small molecule antagonists, cell-based qHTS assay (AID 1963588). Note: nearly all actives have a fitted effect of over 40% in size. Summed up:
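CHRM1-CHO calcium-flux assay, antagonist mode. Cells were seeded 18 h, dye-loaded 1 h at 37 C and given compound for 5 min at RT, then acetylcholine was added at 50nM. FDSS fluorescence was read 3 min; 15 concentrations, three runs.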

For assay [14] the target is unchanged. Briefly: Cholinergic receptor muscarinic 1 (CHRM1) small molecule agonists, cell-based qHTS assay (AID 1963589). Note: nearly all actives have a fitted effect of over 35% in size. Note: potency is the fitted concentration of half-maximal effect. Summed up: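 Measures agonist-induced intracellular calcium rise. Stable human CHRM1 CHO line, 1 h dye load at 37 C, compounds from DMSO, kinetic fluorescence read.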
Assay [15] is described as follows: cAMP Responsive Elements (CRE) small molecule antagonists, cell-based qHTS assay (AID 1963591; active = well fitted inhibition curve with a large enough effect in the signal ratio in the repeat runs, not every such curve was filed as active; the % refers to the signal ratio). Summed up:
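HEK293T cells carrying a CRE-driven beta-lactamase reporter receive compound and NKH477 (0.25 uM final) for 3 h. Fluorescence from LiveBLAzer B/G FRET substrate is read after 2 h at room temperature.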

The target in assay [16] is Beta-2 adrenergic receptor (Homo sapiens) (UniProt P07550). Briefly: Adrenergic beta2 receptor (ADRB2) small molecule antagonists, cell-based qHTS assay (AID 1963592). Note: series mostly up to about 92 µM; nearly all actives have a fitted effect of over 50% in size. Summed up: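 Cells (CHO, stable ADRB2 overexpression) incubated 18-20hr at 37C; compounds added from DMSO; agonist mix (1nM isoproterenol, 100uM IBMX, 25uM Ro-20-1724) added; 0.5hr RT; d2-cAMP and anti-cAMP-cryptate added; 1hr RT; 665/615 nm read.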

Assay [17] addresses D(2) dopamine receptor (Homo sapiens) (UniProt P14416). The experiment in a line: Dopamine D2 receptor (DRD2) small molecule agonists, cell-based qHTS assay (AID 1963594). Note: nearly all actives have a fitted effect of over 35% in size. Summed up: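 HEK293 cells stably expressing human DRD2, pre-treated with PDE inhibitor Ro20-1724 (0.1 mM final) and compound 10 min at room temperature, then stimulated with NKH477 (200nM […]) for 30 min. cAMP read by HTRF (665/620 nm).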

Assay [18] has the same target. Briefly: Dopamine D2 receptor (DRD2) small molecule antagonists, cell-based qHTS assay (AID 1963595; active = well fitted inhibition curve with a large enough effect in the signal ratio in the repeat runs, with a control signal flat; the % refers to the signal ratio; note: potency is the fitted concentration of half-maximal effect). Summed up:
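Readout: HTRF cAMP, cAMP-d2 competing with cellular cAMP for anti-cAMP cryptate, read after 1 h. Cells: DRD2-HEK293. Conditions: 0.1 mM Ro20-1724, 12 nM quinpirole, 200 nM NKH477, 30 min RT.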

Assay [19] has as its target Beta-2 adrenergic receptor (Homo sapiens) (UniProt P07550). Briefly: Adrenergic beta2 receptor (ADRB2) small molecule agonists, cell-based qHTS assay (AID 1963593).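 Note: CHO cells stably overexpressing human ADRB2.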 Summed up: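 CHO cells stably over-expressing ADRB2 were plated overnight at 37C, then dosed with compounds plus a stimulation mix containing 100uM IBMX and 25uM Ro-20-1724 for 0.5hr at room temperature. cAMP was measured by HTRF competition, 1hr.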

A short description of assay [20]: cAMP Responsive Elements (CRE) small molecule agonists, cell-based qHTS assay (AID 1963590). Summed up:
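A CRE-responsive beta-lactamase reporter in HEK 293T cells was used. Treatment ran 3 h at 37 C; detection used LiveBLAzer B/G FRET substrate for 2 h at room temperature.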

The structures appear in SMILES notation. “And” between values parts separate entries of the source, which are not always exact repeats. Identical values can stand only once. Values without a mark were called inactive. Records with an inconclusive call do not appear. The source made the active and inactive calls. Unless noted, calls come from the whole dose curve.
% is set by controls: 0 for no effect and ±100 for the full control effect.

Sequence of KiSS-1 receptor (Homo sapiens) (Q969F8 whole entry, looked up): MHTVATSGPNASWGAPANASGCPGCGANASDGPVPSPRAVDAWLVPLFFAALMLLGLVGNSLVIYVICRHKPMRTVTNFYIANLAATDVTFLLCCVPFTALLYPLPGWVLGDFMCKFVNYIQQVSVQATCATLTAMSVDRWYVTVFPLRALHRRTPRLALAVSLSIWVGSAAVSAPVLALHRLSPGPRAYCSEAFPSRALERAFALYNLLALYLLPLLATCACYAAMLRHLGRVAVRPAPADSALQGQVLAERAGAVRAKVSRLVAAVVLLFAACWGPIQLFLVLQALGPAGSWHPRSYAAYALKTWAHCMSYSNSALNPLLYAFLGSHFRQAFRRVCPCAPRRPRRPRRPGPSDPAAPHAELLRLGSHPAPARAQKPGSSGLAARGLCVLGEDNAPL
Sequence of 5-hydroxytryptamine receptor 2A (Homo sapiens) (P28223 whole entry, looked up): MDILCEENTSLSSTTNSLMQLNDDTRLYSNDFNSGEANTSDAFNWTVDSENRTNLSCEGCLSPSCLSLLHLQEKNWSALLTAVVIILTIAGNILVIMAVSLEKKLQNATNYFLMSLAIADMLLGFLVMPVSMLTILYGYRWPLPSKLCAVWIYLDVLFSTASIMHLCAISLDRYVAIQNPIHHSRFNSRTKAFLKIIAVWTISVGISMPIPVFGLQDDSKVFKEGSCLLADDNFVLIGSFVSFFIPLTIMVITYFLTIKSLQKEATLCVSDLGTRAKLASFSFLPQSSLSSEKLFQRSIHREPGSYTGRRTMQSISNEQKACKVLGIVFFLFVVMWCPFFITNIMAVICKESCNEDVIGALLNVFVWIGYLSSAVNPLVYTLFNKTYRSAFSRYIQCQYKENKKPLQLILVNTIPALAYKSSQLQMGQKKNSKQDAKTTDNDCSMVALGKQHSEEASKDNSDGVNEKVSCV
Sequence of Gonadotropin-releasing hormone receptor (Homo sapiens) (P30968 whole entry, looked up): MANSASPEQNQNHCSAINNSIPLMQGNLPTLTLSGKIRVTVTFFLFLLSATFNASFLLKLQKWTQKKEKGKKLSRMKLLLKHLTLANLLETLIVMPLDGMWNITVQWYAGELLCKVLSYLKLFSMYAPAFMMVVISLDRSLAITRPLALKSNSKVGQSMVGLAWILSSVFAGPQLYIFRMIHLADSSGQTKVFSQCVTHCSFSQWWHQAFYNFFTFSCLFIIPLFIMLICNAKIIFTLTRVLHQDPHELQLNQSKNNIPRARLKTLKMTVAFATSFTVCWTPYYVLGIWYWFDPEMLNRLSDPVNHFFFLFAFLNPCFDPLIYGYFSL
Sequence of D(2) dopamine receptor (Homo sapiens) (P14416 whole entry, looked up): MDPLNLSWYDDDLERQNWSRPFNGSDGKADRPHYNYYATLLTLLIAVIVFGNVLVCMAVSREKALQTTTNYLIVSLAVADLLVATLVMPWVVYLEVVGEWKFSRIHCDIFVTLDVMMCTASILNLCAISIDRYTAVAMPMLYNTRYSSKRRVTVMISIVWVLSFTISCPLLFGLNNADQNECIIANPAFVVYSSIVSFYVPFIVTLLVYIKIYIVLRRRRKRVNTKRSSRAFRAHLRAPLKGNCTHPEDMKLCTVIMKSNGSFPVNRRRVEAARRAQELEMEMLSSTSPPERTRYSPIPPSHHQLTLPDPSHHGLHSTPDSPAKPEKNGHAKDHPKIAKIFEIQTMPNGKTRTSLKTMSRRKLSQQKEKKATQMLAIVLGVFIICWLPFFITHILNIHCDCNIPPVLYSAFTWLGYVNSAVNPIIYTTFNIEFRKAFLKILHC
Sequence of Beta-2 adrenergic receptor (Homo sapiens) (P07550 whole entry, looked up): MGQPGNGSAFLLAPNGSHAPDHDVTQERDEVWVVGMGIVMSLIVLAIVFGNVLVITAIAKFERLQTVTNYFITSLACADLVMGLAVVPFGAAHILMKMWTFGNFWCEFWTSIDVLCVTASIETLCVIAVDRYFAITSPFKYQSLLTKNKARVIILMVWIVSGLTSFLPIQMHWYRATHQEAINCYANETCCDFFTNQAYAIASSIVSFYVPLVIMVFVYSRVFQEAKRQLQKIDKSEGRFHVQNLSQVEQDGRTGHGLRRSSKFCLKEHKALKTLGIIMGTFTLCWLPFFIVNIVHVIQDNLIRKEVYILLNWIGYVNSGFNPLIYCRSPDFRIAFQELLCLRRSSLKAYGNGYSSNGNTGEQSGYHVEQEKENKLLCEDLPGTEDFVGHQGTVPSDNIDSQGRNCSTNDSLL
Sequence of Muscarinic acetylcholine receptor M1 (Homo sapiens) (P11229 whole entry, looked up): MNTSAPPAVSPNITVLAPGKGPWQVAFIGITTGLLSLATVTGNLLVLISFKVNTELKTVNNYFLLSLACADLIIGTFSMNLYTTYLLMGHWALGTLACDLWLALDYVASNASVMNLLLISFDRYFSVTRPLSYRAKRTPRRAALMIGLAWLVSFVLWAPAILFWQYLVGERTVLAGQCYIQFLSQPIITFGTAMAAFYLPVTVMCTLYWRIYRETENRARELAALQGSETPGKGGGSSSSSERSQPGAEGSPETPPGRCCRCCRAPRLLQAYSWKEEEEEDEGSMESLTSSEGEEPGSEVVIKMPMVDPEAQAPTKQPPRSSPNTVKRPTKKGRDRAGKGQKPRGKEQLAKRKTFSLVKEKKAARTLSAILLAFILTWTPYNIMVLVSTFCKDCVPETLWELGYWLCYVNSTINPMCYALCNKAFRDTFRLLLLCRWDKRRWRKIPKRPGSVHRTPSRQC

`CCCCCCCC/C=C\CCCCCCCC(=O)NCc1ccc(O)c(OC)c1`: the Potency result in assay [1], in assay [2], in [3], in assay [4], in assay [5] and in assay [6] was “inactive” each time. Besides, the Potency entry in assay [7], in assay [8], in [9], in assay [10], in [11] and in [12] was “inactive” each time. Besides, the Potency result in [13], in assay [14], in assay [15], in [16], in [17] and in [18] was “inactive” in each case.
As to `Cc1cc2nc3c(=O)[nH]c(=O)nc-3n(C[C@H](O)[C@H](O)[C@H](O)CO)c2cc1C`, the Potency entry in assay [1], in [7], in assay [8], in [9], in assay [10] and in [11] was “inactive” throughout. For the same compound, in assay [13], the Potency entry is “inactive”. Besides, the Potency is 17.2 µM (active) and 11.4 µM (active) and 8.27 µM (active) in assay [2]; 24.3 µM (active) and 22.8 µM (active) in assay [3]; 38.5 µM (active) and 32.2 µM (active) and 9.28 µM (active) in assay [4]; 6.1 µM (active) and 16.1 µM (active) and 11.7 µM (active) in assay [12]; 24.3 µM (active) and 20.3 µM (active) and 11.7 µM (active) in assay [14]. Further, the activation is -6.49% [at 13.5 µM] in assay [5], -5.55% [at 13.6 µM] in [6] and 1.44% [at 19 µM] in [19]. Further, in assay [16], the activity change, negative = inhibition was -10.6% [at 19 µM].
For the compound `CN(C)CC/C=C1\c2ccccc2Sc2ccc(Cl)cc21`, the Potency entry in [1], in [2], in [3], in [4], in assay [5] and in [6] was “inactive” in each case. Further, the Potency result in assay [7], in [8], in [9], in assay [12], in assay [13] and in assay [14] was “inactive” each time. Moreover, the Potency entry in [15], in assay [16] and in assay [17] was “inactive” throughout. Moreover, the Potency was 72.9 nM (active) in [11] and 531 nM (active) in assay [18].
As to `Cc1ccc(N=Nc2c(O)c(C(=O)O)cc3ccccc23)c(S(=O)(=O)O)c1`, the Potency result in assay [1], in assay [2], in [3], in assay [4], in [5] and in [6] was “inactive” in each case. Moreover, the Potency entry in assay [7], in [8], in [9], in assay [11], in [12] and in [13] was “inactive” each time. The Potency result in [14], in assay [15], in [16], in assay [19], in assay [17] and in assay [18] was “inactive” throughout.
On to `COc1ccc(-c2ccc3cc(C(=O)O)ccc3c2)cc1C12CC3CC(CC(C3)C1)C2`, for which the Potency result in assay [1], in assay [2], in [3], in assay [4], in assay [5] and in [6] was “inactive” throughout. For the same compound, the Potency result in assay [7], in assay [8], in assay [9], in [10], in assay [11] and in assay [12] was “inactive” throughout. Besides, the Potency entry in [13], in assay [14], in assay [20], in assay [15], in assay [16] and in assay [17] was “inactive” in each case. Moreover, the Potency result in assay [18] was “inactive”.
`CCCCCCCCCCCCCCCS(=O)(=O)Oc1ccccc1`: the Potency result in [1], in assay [2], in [3], in assay [4], in assay [5] and in [6] was “inactive” throughout. Moreover, the Potency entry in assay [7], in [8], in assay [9], in assay [11], in [12] and in assay [13] was “inactive” each time. Further, the Potency entry in assay [14], in [15], in assay [16], in [17] and in assay [18] was “inactive” in each case.
